The source of these data is PubChem BioAssay (NCI).

Molecules are shown by their SMILES. The panel holds about 83,000 compounds, 20% with a hit somewhere; the sample as a whole holds those more often.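 Compound tested at a single concentration for 48 hours in 96-well plates; a percent growth value below 10 was scored as active.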 Values without a mark were called inactive. Active and inactive are the calls of the source.

One assay deals with KM12 colon. Nature of the assay: NCI-60 one-dose screen, 48 h (100 = growth as untreated, 0 = no growth, -100 = all killed). Particulars: 10 µM.
Consider `Nc1nc(Nc2ccc(Cl)cc2)n(Cc2cccc(Br)c2)n1`, for which the growth was -0.172% (active).

Consider `COc1ccc(N(C)c2cc(C#N)nc3ccccc23)cc1N`, for which the growth was 9.27% (active).

`CCOc1ccc(Nc2nc3ccccc3nc2Nc2ccc(OCC)cc2)cc1`: the growth is 47.4%.

For the compound `NS(=O)(=O)c1ccc(NC(=O)CSc2ccc(-c3ccccc3)nn2)c(Br)c1`, the growth is 85.3%.

In the case of `COc1ccc(OC)c(/C=N/NC(=O)c2ccc3nc(-c4ccc(Cl)cc4)[nH]c3c2)c1`, the growth is 76.7%.

On to `N#Cc1c(NC(=O)c2ccc(C(F)(F)F)cc2)sc2c1CCC(=O)C2`, for which the growth was -36.3% (active).

Consider `COc1ccc(-c2cc(-c3cc(C(=O)c4ccc(Br)cc4)n4ccc(C)cc34)nc(N)c2C#N)cc1`, for which the growth is 82.1%.

Turning to `CN1C(=O)N(C)C2SC(N/N=C/c3cccs3)=NC21` (stereo unspecified), the growth was 16.1%.

With `CN1CCN(Cc2ccc(NC(=O)c3cncc(C#Cc4cnc5ccc(N[C@@H]6CCOC6)nn45)c3)cc2C(F)(F)F)CC1`, the growth was -90.7% (active).

Regarding `COc1cc(C2CC(c3ccc(C)cc3)=Nc3c(N)nc(N)nc3N2)ccc1Oc1nc(Nc2ccc(F)cc2)nc(N(C)C)n1` (stereo unspecified), the growth is 52%.

On to `CC1=C2C(=C[C@@](C)(CO)[C@@H]2O)/C(=N\N)[C@](C)(O)C12CC2`, for which the growth was 7.94% (active).

`Cc1ccc(NCC(=O)Nn2c(COc3ccccc3)nc3ccccc3c2=O)cc1`: the growth is 100%.

As to `CN1C(=O)/C(=C/c2nccs2)SC1=S`, the growth was 90.2%.

`Cc1ccc2nc(-c3ccc(-c4nnc(SCC(=O)Nc5ccc(Cl)cc5)o4)cc3)[nH]c2c1`: the growth was 50.8%.

For the compound `O=C1Nc2cc(Cl)ccc2/C1=C/c1cccc(OCc2ccccc2)c1`, the growth is 4.45% (active).

On to `CCOc1ccc(/C=N/NC(=O)Cn2nc(Cc3ccccc3)c3onc(C)c3c2=O)cc1`, for which the growth was 66.4%.

As for `O=C(CSc1nnc(-c2c[nH]c3ccccc23)n1-c1ccccc1)Nc1ccc(C(=O)/C=C/c2ccc(Cl)cc2)cc1`, the growth was 64.5%.

Turning to `Oc1ccc(/C=C2\CCCc3cc4ccc(O)cc4[o+]c32)c(O)c1`, the growth was 6.02% (active).

As to `CCCSc1nc(NC2CC2)c(C#N)c(-c2ccc(OC)cc2)n1`, the growth is 107%.

As to `COc1ccc(/C=C/C(=O)c2ccc(NC(=O)CN3C(=O)NC(C)(c4ccccc4)C3=O)cc2)cc1` (stereo unspecified), the growth is 49.3%.

Take `Brc1ccc(/C=N/Nc2ncnc3sc4c(c23)CCN(Cc2ccccc2)C4)cc1`: the growth was 50.2%.

Turning to `CC1(c2ccccc2)NC(=O)N(CC(=O)Nc2ccc(C(=O)/C=C/C=C/c3ccccc3)cc2)C1=O` (stereo unspecified), the growth was 21%.

For `O=C(c1ccc(Cl)cc1)C1[C@H](c2ccccc2Br)[C@@H](c2ccccc2)NC12C(=O)Nc1ccc(Cl)cc12` (stereo partly specified), the growth was 8.12% (active).

For `COc1ccc2nc(Cl)c(-c3cc(-c4ccccc4)nc(=S)[nH]3)cc2c1`, the growth was 76.8%.

In the case of `CC(=O)Oc1ccccc1C(=O)Oc1ccc(C(=O)/C=C/c2ccncc2)cc1`, the growth was 22%.

Turning to `c1ccc(C(=C(c2ccc(OCCN3CCCCC3)cc2)c2ccc(OCCN3CCCCC3)cc2)C2CCCC2)cc1`, the growth is -80.5% (active).

With `CCCCSc1nc(Nc2ccc(/C(C)=N/NC(N)=S)cc2)c(C#N)c(-c2ccc(OC)cc2)n1`, the growth is 79.3%.

On to `COc1ccc(C(=O)Nc2ccc(-c3ccc4c(c3)NC(=O)/C4=C\c3ccc[nH]3)cc2)cc1`, for which the growth is 1.95% (active).

For `COc1cccc(/C=C2\N=C(C)N(CCc3ccc(S(N)(=O)=O)cc3)C2=O)c1`, the growth is 104%.

In the case of `COc1ccc(-c2nc(-c3ccccc3)c(-c3ccccc3)n2-c2ccc(S(=O)(=O)Nc3ncccn3)cc2)cc1OC`, the growth is 78.3%.

As to `Cc1ccc(F)cc1N/C=c1\s/c(=C(\C#N)C(=O)Nc2ccccc2)n(-c2ccccc2)c1=O`, the growth was 84.8%.

`CC1(c2ccccc2)NC(=O)N(CC(=O)Nc2ccc(C(=O)/C=C/c3ccccc3)cc2)C1=O` (stereo unspecified): the growth was -73% (active).

Regarding `COc1ccc(N2N=C(c3ccc4c(c3)OCCO4)CC2c2cccc(NC(=O)CCCNS(=O)(=O)c3ccc(F)cc3)c2)cc1` (stereo unspecified), the growth is -92.8% (active).

Regarding `Cc1ccc(S(=O)(=O)c2nc(-c3ccccc3)oc2S(=O)(=O)CC(=O)N2CCCC2)cc1`, the growth was 40.8%.

As for `Cn1cc(/C=N/Nc2cccc(Cl)n2)c2ccccc21`, the growth was 33.1%.

`CN(C)c1ccc(/C=C/C(=O)c2ccc(NC(=O)CN3C(=O)NC(C)(c4ccccc4)C3=O)cc2)cc1` (stereo unspecified): the growth is 23.7%.

Regarding `O=C1N/C(=N\c2nccs2)S/C1=C\c1cccs1`, the growth is 28.1%.

On to `O=C(c1ccc(O)cc1)C1[C@H](c2ccccc2Br)[C@@H](c2ccccc2)NC12C(=O)Nc1ccc(Cl)cc12` (stereo partly specified), for which the growth is -20.7% (active).

In a further assay the test system is MDA-MB-468 breast. The assay is described as above. Particulars: 10 µM.
Consider `Nc1nc(Nc2ccc(Cl)cc2)n(Cc2cccc(Br)c2)n1`, for which the growth was -46.5% (active).

Regarding `COc1ccc(N(C)c2cc(C#N)nc3ccccc23)cc1N`, the growth is 3.98% (active).

As for `CCOc1ccc(Nc2nc3ccccc3nc2Nc2ccc(OCC)cc2)cc1`, the growth is 25.4%.

As for `NS(=O)(=O)c1ccc(NC(=O)CSc2ccc(-c3ccccc3)nn2)c(Br)c1`, the growth was 98%.

Turning to `COc1ccc(OC)c(/C=N/NC(=O)c2ccc3nc(-c4ccc(Cl)cc4)[nH]c3c2)c1`, the growth was 69.6%.

Consider `N#Cc1c(NC(=O)c2ccc(C(F)(F)F)cc2)sc2c1CCC(=O)C2`, for which the growth was -71% (active).

With `COc1ccc(-c2cc(-c3cc(C(=O)c4ccc(Br)cc4)n4ccc(C)cc34)nc(N)c2C#N)cc1`, the growth is 24.3%.

For the compound `CN1C(=O)N(C)C2SC(N/N=C/c3cccs3)=NC21` (stereo unspecified), the growth is -22.8% (active).

In the case of `CN1CCN(Cc2ccc(NC(=O)c3cncc(C#Cc4cnc5ccc(N[C@@H]6CCOC6)nn45)c3)cc2C(F)(F)F)CC1`, the growth is -96.2% (active).

On to `COc1cc(C2CC(c3ccc(C)cc3)=Nc3c(N)nc(N)nc3N2)ccc1Oc1nc(Nc2ccc(F)cc2)nc(N(C)C)n1` (stereo unspecified), for which the growth is 15.6%.

As to `CC1=C2C(=C[C@@](C)(CO)[C@@H]2O)/C(=N\N)[C@](C)(O)C12CC2`, the growth was -90.8% (active).

On to `Cc1ccc(NCC(=O)Nn2c(COc3ccccc3)nc3ccccc3c2=O)cc1`, for which the growth was 80.1%.

For `CN1C(=O)/C(=C/c2nccs2)SC1=S`, the growth was 65.3%.

Consider `Cc1ccc2nc(-c3ccc(-c4nnc(SCC(=O)Nc5ccc(Cl)cc5)o4)cc3)[nH]c2c1`, for which the growth was 46.8%.

With `O=C1Nc2cc(Cl)ccc2/C1=C/c1cccc(OCc2ccccc2)c1`, the growth is 11.9%.

In the case of `CCOc1ccc(/C=N/NC(=O)Cn2nc(Cc3ccccc3)c3onc(C)c3c2=O)cc1`, the growth is -7.05% (active).

Take `O=C(CSc1nnc(-c2c[nH]c3ccccc23)n1-c1ccccc1)Nc1ccc(C(=O)/C=C/c2ccc(Cl)cc2)cc1`: the growth is 65.9%.

For `Oc1ccc(/C=C2\CCCc3cc4ccc(O)cc4[o+]c32)c(O)c1`, the growth is -13.8% (active).

With `CCCSc1nc(NC2CC2)c(C#N)c(-c2ccc(OC)cc2)n1`, the growth is 139%.

As to `COc1ccc(/C=C/C(=O)c2ccc(NC(=O)CN3C(=O)NC(C)(c4ccccc4)C3=O)cc2)cc1` (stereo unspecified), the growth was 49.4%.

On to `Brc1ccc(/C=N/Nc2ncnc3sc4c(c23)CCN(Cc2ccccc2)C4)cc1`, for which the growth is -7.6% (active).

In the case of `CC1(c2ccccc2)NC(=O)N(CC(=O)Nc2ccc(C(=O)/C=C/C=C/c3ccccc3)cc2)C1=O` (stereo unspecified), the growth was 3.2% (active).

On to `O=C(c1ccc(Cl)cc1)C1[C@H](c2ccccc2Br)[C@@H](c2ccccc2)NC12C(=O)Nc1ccc(Cl)cc12` (stereo partly specified), for which the growth was -40.2% (active).

Regarding `COc1ccc2nc(Cl)c(-c3cc(-c4ccccc4)nc(=S)[nH]3)cc2c1`, the growth is 76%.

For `CC(=O)Oc1ccccc1C(=O)Oc1ccc(C(=O)/C=C/c2ccncc2)cc1`, the growth is -59.3% (active).

With `c1ccc(C(=C(c2ccc(OCCN3CCCCC3)cc2)c2ccc(OCCN3CCCCC3)cc2)C2CCCC2)cc1`, the growth was -87.8% (active).

On to `CCCCSc1nc(Nc2ccc(/C(C)=N/NC(N)=S)cc2)c(C#N)c(-c2ccc(OC)cc2)n1`, for which the growth was 87.7%.

As to `COc1ccc(C(=O)Nc2ccc(-c3ccc4c(c3)NC(=O)/C4=C\c3ccc[nH]3)cc2)cc1`, the growth was -70% (active).

On to `COc1cccc(/C=C2\N=C(C)N(CCc3ccc(S(N)(=O)=O)cc3)C2=O)c1`, for which the growth is 113%.

In the case of `COc1ccc(-c2nc(-c3ccccc3)c(-c3ccccc3)n2-c2ccc(S(=O)(=O)Nc3ncccn3)cc2)cc1OC`, the growth is 67.8%.

With `Cc1ccc(F)cc1N/C=c1\s/c(=C(\C#N)C(=O)Nc2ccccc2)n(-c2ccccc2)c1=O`, the growth was 53%.

With `CC1(c2ccccc2)NC(=O)N(CC(=O)Nc2ccc(C(=O)/C=C/c3ccccc3)cc2)C1=O` (stereo unspecified), the growth was -2.64% (active).

As for `COc1ccc(N2N=C(c3ccc4c(c3)OCCO4)CC2c2cccc(NC(=O)CCCNS(=O)(=O)c3ccc(F)cc3)c2)cc1` (stereo unspecified), the growth is 60.8%.

With `Cc1ccc(S(=O)(=O)c2nc(-c3ccccc3)oc2S(=O)(=O)CC(=O)N2CCCC2)cc1`, the growth was -91.8% (active).

Consider `Cn1cc(/C=N/Nc2cccc(Cl)n2)c2ccccc21`, for which the growth is -1.15% (active).

Consider `CN(C)c1ccc(/C=C/C(=O)c2ccc(NC(=O)CN3C(=O)NC(C)(c4ccccc4)C3=O)cc2)cc1` (stereo unspecified), for which the growth was 7.04% (active).

For the compound `O=C1N/C(=N\c2nccs2)S/C1=C\c1cccs1`, the growth is 10.4%.

As to `O=C(c1ccc(O)cc1)C1[C@H](c2ccccc2Br)[C@@H](c2ccccc2)NC12C(=O)Nc1ccc(Cl)cc12` (stereo partly specified), the growth is -47.1% (active).
